“And” between values parts separate entries of the source, which are not always exact repeats. Identical values can stand only once. The source made the active and inactive calls.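 How the source made its calls, unless noted: active means inhibition at or above 50% relative to wild type and mutant plate controls; inactive means inhibition below 50%.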

Assay [1] is described as follows: inhibitors of TNFa-induced NFkB p65 translocation, primary screen, imaging, HUVEC, MLSMR starter and 10KST1 sets (AID 438;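 active means inhibition above 20% together with a positive visual image hit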;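 further: compound added about 3h40 before a 20 min TNFalpha stimulation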;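 on inhibition: signal is the nuclear over cytoplasmic p65 intensity ratio per well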). Conditions: HUVEC TNFa-induced p65 nuclear translocation; cell count: measured here: nuclei count (cytotoxicity indicator), at 2.08 µM; inhibition: at 2 µM, stronger effect = higher value, 0% TNFa-plus-vehicle, 100% no-TNFa wells.
Assay [2] is described as follows: inhibitors of mutant huntingtin aggregation, primary screen, imaging, exon1htt(103Q)mCFP cells, high-content imaging (AID 483;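 active means visual image review flags a hit and inhibition of aggregation exceeds 20%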;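 further: compound exposure lasted 3 days before fixation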;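 on nuclei count: percent of the per-plate median nuclei count of sample wells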). The following applies: exon1htt(103Q)mCFP cell line, aggregate imaging, at 2 µM; inhibition of aggregation: stronger effect = higher value; nuclei count: measured here: cell count, toxicity.
Assay [3] can be described thus: inhibitors of E-selectin induction by TNFa, primary screen, imaging, HUVEC, immunofluorescence, MLSMR starter and 10KST1 sets (AID 487;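 active means visually confirmed hit in the image check and inhibition above 20%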;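 on inhibition: signal is fraction of cell area covered by stained E-selectin grains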;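 on nuclei count: 100% = median nuclei count of all wells on the same plate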). The following applies: HUVEC TNFalpha-induced E-selectin immunofluorescence imaging, at 2 µM; inhibition: stronger effect = higher value; nuclei count: measured here: cell number, toxicity.
Assay [4] in a line: DUSP6 inhibitors restoring Erk phosphorylation by chemical complementation, primary imaging in DUSP6-transfected HeLa (AID 609;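 active means compounds giving at least 50% inhibition in the cell-based MKP-3 phosphatase rescue imaging test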;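 on inhibition: phospho-Erk level distribution per well compared with pooled transfected vehicle control wells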). The following applies: HeLa MKP-3 transfected, phospho-Erk imaging KS statistic, at 10 µM, cells stimulated with TPA for 15 min.
For assay [5], the target named is Dual specificity protein phosphatase 6 (Homo sapiens) (UniProt Q16828). Described as above. The following applies: HeLa MKP-3 transfected, phospho-Erk imaging KS statistic; at 10 µM; stronger effect = higher value; cells stimulated with TPA for 15 min.
Assay [6] deals with Voltage-gated potassium channel subunit beta-2 (Rattus norvegicus) (UniProt P62483). The experiment in a line: KvBeta enzyme negative modulators, primary screen, biochemical, NADPH fluorescence (AID 622;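 active means fluorescence slope higher than the sample average by over 3 SD, cut at about -0.22 in these data, passing the limit was not always enough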;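 further: slope of raw intensity against log time taken from 70 to 1610 s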). The following applies: recombinant KvBeta, 4-cyanobenzaldehyde reduction, at 10 µM, stronger effect = higher value.
Assay [7] has the same target. As to the kind of experiment: KvBeta positive modulators, primary screen, biochemical, NADPH fluorescence (AID 623;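 active means NADPH fluorescence slope more negative than the mean of all samples by about 3 SD, 99.7% confidence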;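 further: fluorescence intensity change per second fitted from 20 to 320 s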). Conditions: Recombinant KvBeta, NADPH fluorescence decrease slope, 10 min; at 10 µM; stronger effect = lower value.
Assay [8] deals with Alpha-2C adrenergic receptor (Homo sapiens) (UniProt P18825). As to the kind of experiment: modulators of alpha2C/GIRK thallium flux, primary screen, cell-based, HEK293 alpha2C/GIRK1/2 (AID 624;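 active means fluorescence slope after compound addition differing from the mean of all screened samples at 99.7% confidence, in either direction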;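 further: slope of fluorescence ratio to pre-addition baseline per second over 15 to 24 s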). Conditions: thallium flux BTC fluorescence, at 10 µM, actives lie on both sides.
Assay [9] can be described thus: inhibitors of larval lipid processing in zebrafish, primary screen, whole organism, PED6 fluorescence, gall bladder and intestine (AID 686;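 active means a full or partial loss of lipid-probe fluorescence in the fish gall bladder, intestine or both, judged by eye; inactive means no fluorescence loss, or compound toxic to the fish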;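 further: larvae 5 to 7 days old with five fish per well; signal comes from phospholipase A2 cleavage of quenched PED6 carried via bile; overnight exposure to compound and PED6 before scoring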). The following applies: Zebrafish larvae PED6 lipid processing, fluorescence scoring; screened at 20 µM (by protocol).
Assay [10] in a line: inhibitors of Chlamydomonas gravitaxis, primary screen, whole organism, Chlamydomonas reinhardtii, WT vs cilia-less mutant, absorbance, 96-well (AID 463189).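 Further: 0% = wild type cc124 cells in DMSO and 100% = ciliumless bld1 mutant cells.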 Conditions: OD600 absorbance, 2 days, at 10 µM, stronger effect = higher value.
Assay [11] is described as follows: inhibitors of Sendai virus-induced IRF3 signaling, primary screen, TLR/RLR signaling modifier project, cell-based, Sendai virus stimulus, luciferase, 10K MLSCN set (AID 602276;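 active means inhibition at or above 50% at 10 µM; inactive means inhibition below 50%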;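 further: firefly luciferase from ISG56 promoter only with Renilla not read in this screen; 0% = Sendai virus plus DMSO and 100% = medium plus DMSO without virus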). Conditions: HEK293 RL24 IRF3 luciferase reporter, at 10 µM, stronger effect = higher value. A general note: Reporter assays use an easily measured gene product as a stand-in for the process of interest.

A short description of assay [12]: inhibitors of poly I:C-induced TLR3 signaling, primary screen, cell-based, poly I:C stimulus, luciferase, 10K MLSCN set (AID 602277;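 active means inhibition of the reporter signal at or above 50%; inactive means inhibition below 50%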). Conditions: HEK293-TLR3 RL24 IRF3 luciferase reporter, at 10 µM, stronger effect = higher value.
The mark [13] stands for this setting: measured here: cell density z-score.
The mark [14] stands for this setting: measured here: nuclear c-Myc green intensity z-score.
Setting [15] is: measured here: nuclear pErk red intensity z-score, stronger effect = higher value.

Chain of Voltage-gated potassium channel subunit beta-2 (Rattus norvegicus) (P62483 whole entry, looked up): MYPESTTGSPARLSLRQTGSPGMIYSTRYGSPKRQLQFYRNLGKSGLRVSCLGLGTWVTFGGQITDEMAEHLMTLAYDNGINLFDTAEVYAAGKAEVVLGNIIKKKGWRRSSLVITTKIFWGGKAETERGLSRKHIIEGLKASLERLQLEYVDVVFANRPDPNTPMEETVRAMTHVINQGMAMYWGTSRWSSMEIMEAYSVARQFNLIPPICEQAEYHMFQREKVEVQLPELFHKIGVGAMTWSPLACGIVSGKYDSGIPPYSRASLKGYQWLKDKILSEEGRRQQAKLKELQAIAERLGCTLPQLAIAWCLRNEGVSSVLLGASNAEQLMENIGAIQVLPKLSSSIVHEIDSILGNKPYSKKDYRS
Chain of Dual specificity protein phosphatase 6 (Homo sapiens) (Q16828 whole entry, looked up): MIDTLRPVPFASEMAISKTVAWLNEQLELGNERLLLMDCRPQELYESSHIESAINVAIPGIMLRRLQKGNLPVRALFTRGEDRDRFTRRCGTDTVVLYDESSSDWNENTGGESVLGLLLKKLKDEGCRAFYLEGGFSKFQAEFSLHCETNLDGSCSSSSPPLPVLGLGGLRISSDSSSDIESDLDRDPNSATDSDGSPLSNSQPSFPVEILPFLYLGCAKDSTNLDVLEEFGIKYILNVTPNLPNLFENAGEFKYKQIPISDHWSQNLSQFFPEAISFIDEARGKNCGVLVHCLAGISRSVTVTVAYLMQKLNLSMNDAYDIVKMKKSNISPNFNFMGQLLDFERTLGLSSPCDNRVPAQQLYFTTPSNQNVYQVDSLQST
Chain of Alpha-2C adrenergic receptor (Homo sapiens) (P18825 whole entry, looked up): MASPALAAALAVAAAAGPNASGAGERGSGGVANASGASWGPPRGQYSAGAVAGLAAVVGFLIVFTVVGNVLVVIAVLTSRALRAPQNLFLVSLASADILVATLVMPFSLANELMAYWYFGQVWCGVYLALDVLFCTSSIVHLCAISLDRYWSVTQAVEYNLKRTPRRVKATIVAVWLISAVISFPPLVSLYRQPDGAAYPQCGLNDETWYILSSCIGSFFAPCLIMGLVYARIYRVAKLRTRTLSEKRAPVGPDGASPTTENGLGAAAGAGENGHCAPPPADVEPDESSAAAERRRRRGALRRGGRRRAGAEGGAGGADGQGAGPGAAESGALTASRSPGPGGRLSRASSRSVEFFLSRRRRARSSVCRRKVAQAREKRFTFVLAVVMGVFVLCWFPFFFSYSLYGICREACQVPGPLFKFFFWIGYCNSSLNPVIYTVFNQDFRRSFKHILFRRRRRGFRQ

Take `Nc1nc(Cl)nc2c1ncn2[C@@H]1O[C@H](CO)[C@@H](O)[C@H]1O`: the cell count in [1] is 493. Further, the inhibition in assay [1] is -14.6% (inactive); in assay [3], -20.3% (inactive); in assay [5], 7.39% (inactive); in assay [10], 13% (inactive); in assay [11] it was 16.8% (inactive); in [12], 39% (inactive). The inhibition of aggregation in assay [2] was 16.9% (inactive). In addition, the figures for the nuclei count in [2] and in assay [3] were 88.7% and 117%, respectively. The z-score in [4] (setting [13]) is 0.919; in assay [4] (setting [14]), 0.297; in assay [4] (setting [15]) it was -0.425. Further, the fluorescence slope in assay [6] is -0.439 (inactive). For the same compound, the NADPH fluorescence slope in assay [7] is 2.4e-05 (inactive). Besides, the slope in [8] was 0.00614 (inactive). Moreover, the call in [9] was inactive.
With `Brc1cccc(-c2cnc3n2CCCCC3)c1`, the cell count in [1] came to 517. The inhibition in assay [1] is -12.1% (inactive); in [3], -58.1% (inactive); in assay [5], -8.95% (inactive); in assay [10] it was 59.2% (active); in assay [11] it was -2.77% (inactive); in [12], -38% (inactive). In addition, the inhibition of aggregation in assay [2] was 5.1% (inactive). Further, the values for the nuclei count in assay [2] and in assay [3] were 76.5% and 139%, respectively. Further, the z-score in [4] (setting [13]) was 0.246; in assay [4] (setting [14]), -0.612; in [4] (setting [15]), 1.65. Besides, in assay [6], the fluorescence slope is -0.446 (inactive). For the same compound, in assay [7], the NADPH fluorescence slope was -0.000303 (inactive). Moreover, the slope in [8] was 0.00481 (inactive). Besides, the compound was classed as inactive in assay [9].
In the case of `CCCCn1cnc2c(c1=O)c1nc3ccccc3nc1n2Cc1ccc2c(c1)OCO2`, in assay [1], the cell count was found to be 588. Further, the inhibition is -2% (inactive) in assay [1]; -78% (inactive) in assay [3]; -4.7% (inactive) in [5]; 10.8% (inactive) in assay [10]; 7.61% (inactive) in assay [11]; 1.84% (inactive) in assay [12]. Moreover, the inhibition of aggregation in assay [2] was -18.6% (inactive). Besides, the nuclei count in [2] amounted to 101%; in [3], 129%. Further, the z-score in assay [4] (setting [13]) is 0.775; in [4] (setting [14]) it was -1.04; in assay [4] (setting [15]), -0.0661. Moreover, the fluorescence slope in assay [6] is -0.159 (inactive). Also, in assay [7], the NADPH fluorescence slope is 1.1e-05 (inactive). The slope in assay [8] is 0.00729 (inactive). In addition, the call in assay [9] was inactive.
As to `CCn1cc(C(=O)NCc2ccco2)c(=O)c2cc(F)c(N3CCN(C(=O)c4ccco4)CC3)cc21`, the cell count in [1] is 380. The inhibition in [1] is 16.3% (inactive); in [3], -117% (inactive); in [5] it was 19.4% (inactive); in [10], -7.6% (inactive); in [11], 14.3% (inactive); in assay [12], 13.7% (inactive). In assay [2], the inhibition of aggregation is 13.6% (inactive). For the same compound, the values for the nuclei count in assay [2] and in assay [3] were 99.3% and 118%, respectively. Further, the z-score was 2.14 in [4] (setting [13]), -0.717 in [4] (setting [14]) and 0.644 in assay [4] (setting [15]). Also, the fluorescence slope in [6] is -0.279 (inactive). The NADPH fluorescence slope in assay [7] was 2.6e-05 (inactive). In addition, the slope in [8] is 0.00489 (inactive). Moreover, in [9], the result was inactive.
In the case of `C[C@]12CCC(=O)C=C1CC[C@@H]1[C@@H]2[C@@H](O)C[C@@]2(C)[C@H]1CC[C@]2(O)C(=O)CO`, the cell count in [1] was determined as 526. In addition, the inhibition is 1.3% (inactive) in [1]; -35.4% (inactive) in assay [3]; 5.42% (inactive) in assay [5]; 2.91% (inactive) and -18.2% (inactive) in [10]; 4.18% (inactive) in [11]; 38.7% (inactive) in [12]. Further, the inhibition of aggregation in [2] was -3.8% (inactive). The nuclei count is 63.5% in assay [2] and 94.1% in [3]. Also, the z-score was -3.38 in assay [4] (setting [13]), -0.793 in [4] (setting [14]) and -0.0815 in assay [4] (setting [15]). Besides, in [6], the fluorescence slope is -0.459 (inactive). Moreover, the NADPH fluorescence slope in assay [7] was -3.2e-05 (inactive). For the same compound, the slope in [8] is 0.00455 (inactive). In addition, the result in [9] was inactive.
Take `C[N+]12CCC(CC1)C(OC(=O)C(O)(c1ccccc1)c1ccccc1)C2` (stereo not given): the cell count in assay [1] came to 609. The inhibition in [1] is -0.8% (inactive); in [3], -71.3% (inactive); in assay [5], 3.45% (inactive); in assay [10], -10.3% (inactive); in [11] it was 6.28% (inactive); in assay [12], 21.7% (inactive). The inhibition of aggregation in assay [2] is 3.7% (inactive). Besides, the nuclei count in [2] was 106%; in assay [3], 119%. The results for the z-score in assay [4] (setting [13]), in assay [4] (setting [14]) and in assay [4] (setting [15]) were -0.393, -0.0364 and 0.334, respectively. Further, in [6], the fluorescence slope was -0.526 (inactive). Also, the NADPH fluorescence slope in assay [7] is -2.4e-05 (inactive). Besides, in assay [8], the slope is 0.00456 (inactive). The call in assay [9] was inactive.
As for `C[C@@H]1C[C@H]2[C@@H]3CCC4=CC(=O)C=C[C@]4(C)[C@@]3(F)[C@@H](O)C[C@]2(C)[C@H]1C(=O)CO`, in [1], the cell count stood at 647. Besides, the inhibition in assay [1] is -8.8% (inactive); in assay [3], -68% (inactive); in assay [5], 31.1% (inactive); in assay [10] it was 4.88% (inactive); in assay [11] it was -17.5% (inactive); in [12], -9.26% (inactive). The inhibition of aggregation in assay [2] is 0% (inactive). In addition, the values for the nuclei count in assay [2] and in [3] were 59.5% and 134%, respectively. Moreover, the z-score in [4] (setting [13]) is 1.14; in assay [4] (setting [14]), 0.339; in assay [4] (setting [15]), -1.14. In addition, in assay [6], the fluorescence slope was -0.536 (inactive). Further, the NADPH fluorescence slope in [7] is -9.8e-05 (inactive). Also, the slope in [8] is 0.00544 (inactive). In assay [9], the call was inactive.
For the compound `O=C(O)CCc1cc(I)c(Oc2ccc(O)c(I)c2)c(I)c1`, the cell count in assay [1] was found to be 623. For the same compound, the inhibition in assay [1] was -9.5% (inactive); in assay [3], -120% (inactive); in assay [5], 9.37% (inactive); in [10], 3.29% (inactive); in assay [11], 21.3% (inactive); in assay [12], 34.6% (inactive). The inhibition of aggregation in [2] is -4.4% (inactive). The nuclei count in [2] turned out to be 107%; in [3], 127%. The z-score in [4] (setting [13]) was 1.17; in [4] (setting [14]), -0.143; in assay [4] (setting [15]) it was 0.645. Also, the fluorescence slope in [6] is -0.522 (inactive). The NADPH fluorescence slope in assay [7] was -5.4e-05 (inactive). Also, the slope in [8] was 0.00395 (inactive). In assay [9], the result was inactive.
On to `CCCCCCCCNC(C)C(O)c1ccc(SC(C)C)cc1` (stereo not given), for which the cell count in [1] is 561. In addition, the inhibition in [1] was -16% (inactive); in assay [3], -40.8% (inactive); in assay [5] it was 25.1% (inactive); in assay [10] it was 151% (active); in assay [11], 19.5% (inactive); in [12], -3.66% (inactive). Further, in assay [2], the inhibition of aggregation is -10.4% (inactive). Further, the nuclei count in assay [2] came to 105%; in assay [3], 112%. For the same compound, the z-score was 1.06 in assay [4] (setting [13]), -0.321 in assay [4] (setting [14]) and -0.268 in assay [4] (setting [15]). Moreover, the fluorescence slope in [6] was -0.477 (inactive). In [7], the NADPH fluorescence slope was -6.9e-05 (inactive). Further, the slope in [8] was 0.00365 (inactive). Also, the outcome in assay [9] was inactive.
`Cc1oc2cc(O)ccc2c(=O)c1-c1cnn(-c2ccccc2)c1`: the cell count in [1] turned out to be 454. Moreover, the inhibition in [1] is -6.5% (inactive); in [3], -212% (inactive); in assay [5], -9.91% (inactive); in [10], 9.82% (inactive); in assay [11] it was 7.89% (inactive); in [12], 0.114% (inactive). The inhibition of aggregation in assay [2] is -9% (inactive). The nuclei count stood at 102% in assay [2] and 120% in [3]. Further, the results for the z-score in [4] (setting [13]), in assay [4] (setting [14]) and in [4] (setting [15]) were -0.098, -0.0689 and 0.86, respectively. The fluorescence slope in [6] was -0.486 (inactive). Moreover, the NADPH fluorescence slope in [7] was 1.2e-05 (inactive). In assay [8], the slope is 0.00452 (inactive). Also, the result in assay [9] was inactive.

As a reminder, the inhibition is the relative decrease from the control value, in per cent.
